Our source for the growth values is the supplement of paper PMC11172423.

A number with no mark means an inactive call.

One experiment relates to Madurella mycetomatis MM55. As to the kind of experiment: growth relative to untreated control; higher = less inhibition, active = 20 or less. Particulars: 25 µM. How it is done:
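Hyphal fragments of M. mycetomatis MM55 or F. senegalensis CBS197.79 in RPMI 1640/MOPS were exposed to each MMV COVID Box or Global Health Priority Box compound at 100 or 25 µM for 7 days at 37 °C. Viability was read with MTS (490 nm, M. mycetomatis) or resazurin (600 nm, F. senegalensis), background-corrected with a medium-only control and expressed as % growth relative to the untreated growth control. Inhibition of more than 80% was taken as growth inhibition.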
`CC1(Nc2ncc3nc(Nc4cc(Cl)cc(C(F)(F)F)c4)n(C4CCNC4)c3n2)CC1` (stereo not given): the growth is 6.99% (active).
With `O=C(NC(=O)c1c(F)cccc1F)Nc1ccc(Cl)cc1`, the growth was 99.6%.
On the same count and under the same terms, with `CCOCn1c(-c2ccc(Cl)cc2)c(C#N)c(Br)c1C(F)(F)F` the figure was 30.1%; with `CCOP(=S)(OCC)Oc1nc(Cl)c(Cl)cc1Cl`, 142%; with `CC(c1ccc(C(F)(F)F)nc1)S(C)(=O)=NC#N` (stereo not given), 71.6%.
The same measure, in the same setting: with `CNC(=O)O/N=C(/C)SC` the figure was 112%; with `Cc1sc2c(c1C)C(c1ccc(Cl)cc1)=N[C@@H](CC(=O)OC(C)(C)C)c1nnc(C)n1-2`, 97.1%; with `N#CCNC(=O)c1cnccc1C(F)(F)F`, 109%.
Same read-out and setting: with `FC(F)(F)c1cc(Cl)cc(Nc2nc3cnc(OC4CCC4)cc3n2[C@@H]2CCNC2)c1` the figure was 79.6%.
Take `NCCc1cn(S(=O)(=O)c2c(Cl)nc3sccn23)c2ccccc12`: the growth is 79.9%.
The same measure, in the same setting: with `CC1(C)C(C=C(Cl)Cl)C1C(=O)OCc1cccc(Oc2ccccc2)c1` (stereo not given) the figure was 78.1%.
Same read-out and setting: with `O=[N+]([O-])/N=C1\NCCN1Cc1ccc(Cl)nc1` the figure was 92.8%; with `O=[N+]([O-])/C=C1\NCCCS1`, 94%.
For `CN/C(=N/CC1CCOC1)N[N+](=O)[O-]` (stereo not given), the growth was 90.9%.
On the same count and under the same terms, with `CCOc1ccc(C(C)(C)COCc2cccc(Oc3ccccc3)c2)cc1` the figure was 97%; with `CC(C)Nc1cc2c(cn1)nc(Nc1cc(Cl)cc(C(F)(F)F)c1)n2C1CCNC1` (stereo not given), 7.15% (active).
For the compound `COP(=S)(OC)Oc1nc(Cl)c(Cl)cc1Cl`, the growth is 88.5%.
For `N#Cc1nn(-c2c(Cl)cc(C(F)(F)F)cc2Cl)c(NCc2ccccn2)c1SC(F)F`, the growth was 47.2%.
As for `CC[C@@H]1CCC[C@H](O[C@H]2CC[C@H](N(C)C)[C@@H](C)O2)[C@@H](C)C(=O)C2=C[C@@H]3[C@@H](C=C(C)[C@@H]4C[C@@H](O[C@@H]5O[C@@H](C)[C@H](OC)[C@@H](OC)[C@H]5OC)C[C@@H]34)[C@@H]2CC(=O)O1.CC[C@@H]1CCC[C@H](O[C@H]2CC[C@H](N(C)C)[C@@H](C)O2)[C@@H](C)C(=O)C2=C[C@@H]3[C@@H](C=C[C@@H]4C[C@@H](O[C@@H]5O[C@@H](C)[C@H](OC)[C@@H](OC)[C@H]5OC)C[C@@H]34)[C@@H]2CC(=O)O1`, the growth is 133%.
For `CC[C@@H](C(=O)[C@@H](C)[C@@H](O)[C@H](C)[C@@H]1O[C@@H]([C@@H](CC)C(=O)O)CC[C@@H]1C)[C@H]1O[C@]2(C=C[C@@H](O)[C@]3(CC[C@@](C)([C@H]4CC[C@](O)(CC)[C@H](C)O4)O3)O2)[C@H](C)C[C@@H]1C`, the growth is 124%.

The same experiment, now with this note: 100 µM.
For `CC1(Nc2ncc3nc(Nc4cc(Cl)cc(C(F)(F)F)c4)n(C4CCNC4)c3n2)CC1` (stereo not given), the growth is 6.62% (active).
`O=C(NC(=O)c1c(F)cccc1F)Nc1ccc(Cl)cc1`: the growth is 81%.
Same read-out and setting: with `CCOCn1c(-c2ccc(Cl)cc2)c(C#N)c(Br)c1C(F)(F)F` the figure was 6.93% (active).
For `CCOP(=S)(OCC)Oc1nc(Cl)c(Cl)cc1Cl`, the growth is 111%.
On the same count and under the same terms, with `CC(c1ccc(C(F)(F)F)nc1)S(C)(=O)=NC#N` (stereo not given) the figure was 173%; with `CNC(=O)O/N=C(/C)SC`, 137%.
In the case of `Cc1sc2c(c1C)C(c1ccc(Cl)cc1)=N[C@@H](CC(=O)OC(C)(C)C)c1nnc(C)n1-2`, the growth was 4.14% (active).
The same measure, in the same setting: with `N#CCNC(=O)c1cnccc1C(F)(F)F` the figure was 142%; with `FC(F)(F)c1cc(Cl)cc(Nc2nc3cnc(OC4CCC4)cc3n2[C@@H]2CCNC2)c1`, 64%.
For the compound `NCCc1cn(S(=O)(=O)c2c(Cl)nc3sccn23)c2ccccc12`, the growth is 2.9% (active).
Same read-out and setting: with `CC1(C)C(C=C(Cl)Cl)C1C(=O)OCc1cccc(Oc2ccccc2)c1` (stereo not given) the figure was 151%; with `O=[N+]([O-])/N=C1\NCCN1Cc1ccc(Cl)nc1`, 98.3%; with `O=[N+]([O-])/C=C1\NCCCS1`, 122%.
Take `CN/C(=N/CC1CCOC1)N[N+](=O)[O-]` (stereo not given): the growth was 125%.
Same read-out and setting: with `CCOc1ccc(C(C)(C)COCc2cccc(Oc3ccccc3)c2)cc1` the figure was 116%.
Same read-out and setting: with `CC(C)Nc1cc2c(cn1)nc(Nc1cc(Cl)cc(C(F)(F)F)c1)n2C1CCNC1` (stereo not given) the figure was 6.36% (active); with `COP(=S)(OC)Oc1nc(Cl)c(Cl)cc1Cl`, 106%; with `N#Cc1nn(-c2c(Cl)cc(C(F)(F)F)cc2Cl)c(NCc2ccccn2)c1SC(F)F`, 131%.
Regarding `CC[C@@H]1CCC[C@H](O[C@H]2CC[C@H](N(C)C)[C@@H](C)O2)[C@@H](C)C(=O)C2=C[C@@H]3[C@@H](C=C(C)[C@@H]4C[C@@H](O[C@@H]5O[C@@H](C)[C@H](OC)[C@@H](OC)[C@H]5OC)C[C@@H]34)[C@@H]2CC(=O)O1.CC[C@@H]1CCC[C@H](O[C@H]2CC[C@H](N(C)C)[C@@H](C)O2)[C@@H](C)C(=O)C2=C[C@@H]3[C@@H](C=C[C@@H]4C[C@@H](O[C@@H]5O[C@@H](C)[C@H](OC)[C@@H](OC)[C@H]5OC)C[C@@H]34)[C@@H]2CC(=O)O1`, the growth was 91.5%.
Take `CC[C@@H](C(=O)[C@@H](C)[C@@H](O)[C@H](C)[C@@H]1O[C@@H]([C@@H](CC)C(=O)O)CC[C@@H]1C)[C@H]1O[C@]2(C=C[C@@H](O)[C@]3(CC[C@@](C)([C@H]4CC[C@](O)(CC)[C@H](C)O4)O3)O2)[C@H](C)C[C@@H]1C`: the growth is 70.3%.
